Rows were chosen to be rich in hits. Some 12% of all compounds tested hit in one or more screens of this group.
Gal4-VP16 FLuc: counter-screen for ROR gamma inhibitors: Gal4-VP16 reporter. Potency, µM (series often up to 53.6 µM), most hits filed as inhibitors. AID 2546. Drosophila S2 Gal4-VP16 UAS-luciferase, luminescence, 20 h. hit rate 3.5% among 310,000;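 further: Gal4-VP16 expression switched on by copper sulfate through the metallothionein promoter; nearly all actives have a fitted effect of over 50% in size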
RORgamma inh: blocks mouse ROR gamma transcriptional activity | P51450 | Drosophila S2 Gal4-RORgamma UAS-luciferase reporter, 20 h | Potency, µM (top dose mostly 53.6 µM), actives largely listed as inhibitors | hit rate 5.4% among 310,000 | AID 2551; further: nearly all actives have a fitted effect of over 60% in size
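Drosophila Schneider cells stably carrying a metallothionein-driven Gal4 DBD–ROR gamma fusion and a UAS-Photinus luciferase reporter were exposed to compound for 1 hr, then induced with copper sulfate (700 uM final) for 20 hr at ambient temperature before luminescence reading.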
ALDH1A1 inh: blocks purified human ALDH1A1 activity. P00352. Purified ALDH1A1, NADH fluorescence, propionaldehyde substrate. Potency, µM (series often up to 75.3 µM), usual class: inhibitors. hit rate 7.3% among 220,000. AID 1030; active means well fitted inhibition curve with a large enough effect, not every such curve was filed as active; inconclusive means small, poorly fitted or top-dose-only effect, or another doubt; inactive means no such curve, though single readings can be large or run the other way
Target sequence (P00352 whole entry, looked up): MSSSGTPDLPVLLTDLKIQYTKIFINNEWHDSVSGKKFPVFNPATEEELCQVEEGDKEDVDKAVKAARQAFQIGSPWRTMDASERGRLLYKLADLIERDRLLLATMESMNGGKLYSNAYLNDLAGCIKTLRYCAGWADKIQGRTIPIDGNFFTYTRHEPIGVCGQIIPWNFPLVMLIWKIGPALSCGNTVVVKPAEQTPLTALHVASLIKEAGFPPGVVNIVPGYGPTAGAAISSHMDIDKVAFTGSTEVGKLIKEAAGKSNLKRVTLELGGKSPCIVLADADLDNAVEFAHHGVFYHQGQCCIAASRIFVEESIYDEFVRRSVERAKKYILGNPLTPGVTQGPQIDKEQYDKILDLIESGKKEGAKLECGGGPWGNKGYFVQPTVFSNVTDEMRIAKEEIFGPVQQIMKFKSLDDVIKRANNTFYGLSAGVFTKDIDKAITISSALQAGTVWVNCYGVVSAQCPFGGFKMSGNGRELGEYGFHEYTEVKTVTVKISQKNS
PLK1 PBD inh: PLK1 (human) polo-box domain binding inhibition | Plk1 PBD binding of FITC phosphopeptide, fluorescence polarization | Potency, µM, usual class: inhibitors | hit rate 2.8% among 360,000 | AID 720504; further: series mostly up to about 57 µM; nearly all actives have a fitted effect of over 65% in size
Sfp PPTase inh: inhibitors of Bacillus subtilis Sfp phosphopantetheinyl transferase; Potency, µM, actives largely listed as inhibitors; hit rate 3.5% among 310,000; Biochemical Sfp PPTase activity, qHTS; AID 1490;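 further: the enzyme is Sfp with the accession as filed and its product quenches rhodamine fluorescence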
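Buffer: 50 mM Hepes-Na pH 7.6, 10 mM MgCl2, 0.01% Nonidet P-40, 0.01% BSA. Enzyme 15 nM, pre-exposed to compound 15 min; substrates then added and fluorescence change tracked over 30 min.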
Numbers stand for hits; . = inactive; ? = inconclusive; / = no result shown; ! = repeats disagree; [ ] = dose if it differs, or a comment. Unless noted, the call rests on the fitted dose curve; in most records, active means well fitted curve in the direction sought with a large enough effect; inconclusive means small, poorly fitted or top-dose-only effect, or another doubt; inactive means no such curve, though single readings can be large; an effect the other way counts as inactive or inconclusive.

SMILES	Gal4-VP16 FLuc	RORgamma inh	ALDH1A1 inh	PLK1 PBD inh	Sfp PPTase inh
O=C1c2oc3ccc(F)cc3c(=O)c2C(c2ccc(F)cc2)N1CCCN1CCOCC1 (stereo not given)	/	/	/	.	/
CN1/C(=C\C=N\NC(=O)c2cccnc2)C(C)(C)c2ccccc21	0.89µM	0.5µM	.	.	.
CCOc1ccc(Br)cc1/C(C)=N\NC1=NCCN1	7.94µM	.	.	.	.
COc1ccc(C(=O)NC(=S)Nc2nc(-c3ccc(OC)c(Br)c3)cs2)cc1Br	.	.	/	.	.
CCNC(=S)NNC(=O)c1cccn(Cc2ccc(Cl)cc2Cl)c1=O	.	.	.	.	.
CC(C)(C)C(=O)Nc1ccc(C(=O)Nc2cc(NC(=O)c3ccc(NC(=O)C(C)(C)C)cc3)cc(C(=O)O)c2)cc1	.	?	/	.	.
Cc1ccc(C(O)c2ncc(-c3ccccc3C(F)(F)F)[nH]2)cc1F (stereo not given)	/	/	/	.	/
O=C1COc2ccc(C(=O)COC(=O)c3cnc(Cl)c(Cl)c3)cc2N1	.	.	1.26µM	.	.
COc1ccc(OCC(=O)NC(=S)Nc2ccc3c4c(cccc24)CC3)cc1	?	?	16µM	.	.
CC1CCc2c(sc(NC(=O)c3ccc(N4C(=O)CCC4=O)cc3)c2C(N)=O)C1 (stereo not given)	/	/	/	.	/
C[C@@H]1CC[C@H]2[C@H](C)[C@H]3CC[C@H]4C5[C@@H](O)CC6=CC(=O)CC[C@]6(C)[C@H]5C[C@H]4C3C(=O)N2C1 (stereo not given in full)	.	.	.	/	.
Cc1cc(C)n(-c2nc3c(c(=O)[nH]c(=O)n3C)n2CCc2ccccc2)n1	.	.	?	30µM	.
Nc1ccn(C2OC(CCl)C(O)C2O)c(=O)n1 (stereo not given)	/	/	/	.	/
COc1ccc(CCNC(=O)Nc2ccc([N+](=O)[O-])cc2)cc1OC	.	.	.	.	.
O=C(O)CCCN1C(=O)/C(=C\c2ccccc2OCc2ccccc2)SC1=S	.	.	/	27µM	.
NNC(=O)c1cc2c(s1)CCCCCC2	.	?	0.35µM	.	.
Cc1nnc(-c2ccc(Oc3ccc(Cl)cc3)c([N+](=O)[O-])c2)o1	.	.	.	21µM	.
O=[N+]([O-])c1ccc(N2CCOCC2)cc1N1CCCCC1	.	.	5.62µM	.	.
CSc1cccc(N2C(=O)C3CCCN3C2=S)c1 (stereo not given)	.	.	/	11µM	.
O=C1C2=C(CCCC2)C(=O)N1CNc1ccccc1	.	.	.	.	.
CCN(CC)S(=O)(=O)c1ccc(O)c(NC(=O)c2ccc(N3CCOCC3)c([N+](=O)[O-])c2)c1	.	?	0.708µM	21.2µM	?
CCOC(=O)c1ccccc1NC(=S)N1CC(C)CC(C)C1 (stereo not given)	?	?	25µM	.	.
COc1ccc(-c2cc(=O)c3ccc(O)cc3o2)cc1	.	.	.	.	.
CN(Cc1ccccc1)C(=O)c1csc([C@@H]2C[C@H](O)[C@@H](CO)O2)n1	/	/	/	.	/
CC12CCC=CC1C(c1ccoc1)N(Cc1ccccc1)C2=O (stereo not given)	.	.	/	/	.
SMILES	Gal4-VP16 FLuc	RORgamma inh	ALDH1A1 inh	PLK1 PBD inh	Sfp PPTase inh
NC(=O)c1cc(S(=O)(=O)N2CCc3ccccc3C2)cs1	.	.	/	21µM	.
O=C(Nc1nc2ccccc2n1CCN1CCOCC1)c1ccccc1	3.5µM	2.8µM	/	.	.
CN(C)c1ccc(-c2cncnc2Nc2ccccc2)cc1	.	.	25.1µM	/	.
Cc1ccc(F)c(S(=O)(=O)NC(=O)C2(C)CCN2C(=O)Cc2cccs2)c1 (stereo not given)	/	/	/	.	/
O=C(Nc1cccc2ccccc12)c1ccc([N+](=O)[O-])o1	12.6µM	?	/	.	.
O=C(NNC(=S)NC(=O)c1ccccc1[N+](=O)[O-])c1ccccc1Cl	.	.	.	.	.
COc1ccccc1CNC(=O)c1ccccc1C(=O)NC(CC(C)C)C(=O)NCc1ccccc1OC (stereo not given)	.	.	/	30µM	.
COc1ccc(NC(=O)[C@@H]2O[C@H](CO)[C@H](O)[C@H](O)[C@H]2O)cc1F	/	/	/	.	/
CCOCCCN1CN(Cc2ccccc2)CNC1=S	3.5µM	2.5µM	.	.	.
c1ccc(-c2nc3ccccn3c2NCc2ccc3c(c2)OCO3)cc1	.	10µM	?	.	.
CC(O)CN(C)C (stereo not given)	.	.	/	/	.
CC(=O)c1cc2cccc(OC3(C)CCN(Cc4ccc(-c5ccccn5)cc4)C3)c2o1 (stereo not given)	/	/	/	.	/
Cc1cc(C(=O)Nc2sc(C)c(C)c2C#N)no1	/	.[0.365 µM]	13µM	.	.
CCCCCCCCSc1nnc2[nH]c(=O)cc(N)n12	.	.	.	3.4µM	.
Cc1cc2ncn(CC(C)C)c2cc1C	?	7.94µM	.	.	.
COc1cc2c(cc1NC(=O)COC(=O)CNS(=O)(=O)c1ccc(C)cc1)oc1ccccc12	3.98µM	11.2µM	.	.	.
O=C(COC(=O)c1ccc(Cl)c([N+](=O)[O-])c1)NC1CCCC1	.	.	/	.	.
Cc1ccc(C(=O)CCNc2ccccc2)o1	.	.	15.8µM	.	.
O=C1CC(N2CCOCC2)C(=O)N1c1cccc(Cl)c1 (stereo not given)	.	.	?	.	.
O=C(Oc1c(Cl)cc(Cl)c2cccnc12)c1cccs1	1µM	0.631µM	?	.	.
COc1cccc(C2/C(=C(\O)c3ccc4c(c3)OCO4)C(=O)C(=O)N2CCN(C)C)c1OC (stereo not given)	.	.	22µM	.	.
Cc1cc(C)n2nc(-c3ccc(Cl)cc3)cc2n1	.	.	/	.	.
Cc1cccc(N=c2oc3cc(O)ccc3cc2C(N)=O)c1	14.1µM	11.2µM	?	.	.
CCOc1ccc(Cc2noc3c2C(=O)CC(C)(C)C3)cc1OCC	.	.	11µM	.	.
O=[N+]([O-])c1cncc([N+](=O)[O-])c1Nc1cccc(O)c1	11µM	?	/	?	.
SMILES	Gal4-VP16 FLuc	RORgamma inh	ALDH1A1 inh	PLK1 PBD inh	Sfp PPTase inh
COc1cccc(OC)c1C(=O)NC(=S)Nc1ccc(S(=O)(=O)Nc2nccs2)cc1	.	.	.	.	.
COc1ccc(NC(=O)c2ccccc2NS(=O)(=O)c2ccc(C)cc2)c([N+](=O)[O-])c1	.	?	.	.	.
O=C(/C=C\c1ccccc1)Oc1cccc2cccnc12	3.2µM	1.4µM	.	.	?
Clc1ccccc1N=Nc1ccccn1	/	/	/	.	/
CCOC(=O)[C@]12CCCC=C1N(Cc1ccco1)C(=O)[C@H](CC(=O)NCCc1ccccc1OC)C2	/	/	/	.	/
CCNC(=S)N/N=C/c1cccc(/C=N/NC(=S)NCC)c1	.	?	.	.	39.8µM
Cc1ccccc1C(=O)Nc1nnc(-c2ccco2)o1	.	.	.	.	.

High-throughput results deposited in PubChem by National Center for Advancing Translational Sciences (NCATS).
